Experimental data published in ChEMBL document CHEMBL3988442, “University of Dundee, Small-Polar-MMV Screening Library” (2021).
The whole screen tested about 48,000 compounds, of which about 13,000 (27%) showed an effect of 50% or more. This is one part of the list.

test system: Wolbachia pipientis; assay: Anti-Wolbachia Cell-Based Screen; assay type: functional; parameters: scale not given: in the data most compounds retested in dose-response had high values; conditions: 5 µM

Compared with CCn1ccnc1CN1CCNCC1C.Cl.Cl (centres undefined), CC(C)N1CCOC(c2ccnc(N(C)C)n2)C1 (centres undefined) is higher in “Percent Effect” value: 0.9214% for the first, 82.78% for the second.

First: CN(C)C(=O)CN1CCCC12CCCN(c1ncc(F)cn1)C2.O=C(O)C(F)(F)F (centres undefined)
Second: Cc1cnc(N2C[C@H]3CCN(CC4CC4)C[C@@H]3C2)nc1.O=C(O)C(F)(F)F
The “Percent Effect” value of the first is lower: 0.08141% for the first, 6.173% for the second.

Compared with O=C(c1ncccn1)N1C[C@@H]2CN(CC3CC3)CCO[C@@H]2C1, Cc1cnc(N2C[C@H]3CCN(CC4CC4)C[C@H]3C2)nc1.O=C(O)C(F)(F)F is higher in “Percent Effect” value: -1.954% for the first, 15.24% for the second.

Going from CN1CCN(C(=O)Cc2csc(-c3ccsc3)n2)C(c2ccccc2)C1 (centres undefined) to CC1CN(C)CCN1C(=O)COc1cccc(Oc2ccccn2)c1 (centres undefined), the “Percent Effect” value rises from -6.196% to 82.16%.

Compared with CN(C)CCN(C)C[C@H]1CN2CC[C@H]1C[C@@H]2CNC(=O)Nc1ccsc1, CC1CCN(C[C@H]2CN3CC[C@H]2C[C@@H]3CNC(=O)Nc2ccsc2)CC1 is lower in “Percent Effect” value: 9.133% for the first, 0.4847% for the second.

Compared with Cc1csc(CN2CCC[C@]3(C[C@H](Oc4ccccn4)CO3)C2)n1.O=C(O)C(F)(F)F.O=C(O)C(F)(F)F, Cc1csc(CN2CCC[C@]3(C[C@@H](Oc4ccccn4)CO3)C2)n1.O=C(O)C(F)(F)F.O=C(O)C(F)(F)F is higher in “Percent Effect” value: -0.2968% for the first, 133.6% for the second.

First: Cn1cc(CN2CCC[C@]3(C[C@@H](Oc4ccccn4)CO3)C2)cn1.O=C(O)C(F)(F)F.O=C(O)C(F)(F)F
Second: Cn1cc(CN2CC[C@]3(C[C@H](Oc4ccccn4)CO3)C2)cn1.O=C(O)C(F)(F)F.O=C(O)C(F)(F)F
The “Percent Effect” value of the first is lower: 98.39% for the first, 102.3% for the second.

Going from O=C(O)C(F)(F)F.O=C(O)C(F)(F)F.c1ccc(O[C@H]2CO[C@@]3(CCCN(Cc4nccs4)C3)C2)nc1 to Cc1ncsc1CN1CCO[C@H]2[C@H](Oc3ccccn3)CC[C@@H]21.O=C(O)C(F)(F)F.O=C(O)C(F)(F)F, the “Percent Effect” value falls from 12.82% to -5.284%.

First: Cn1cc(CN2CCC[C@]3(C[C@H](Oc4ccccn4)CO3)C2)cn1
Second: O=S(=O)(C1CC1)N1CCC2(CCCN(Cc3ccccn3)C2)CC1
The “Percent Effect” value of the first is lower: 94% for the first, 112.9% for the second.

Compared with CN(C)[C@@H]1CN(Cc2cnn(C)c2)[C@@H]2COC[C@H]12.O=C(O)C(F)(F)F.O=C(O)C(F)(F)F.O=C(O)C(F)(F)F, CS(=O)(=O)N1CCC2(CCCN(Cc3ccccn3)C2)C1.O=C(O)C(F)(F)F.O=C(O)C(F)(F)F (centres undefined) is higher in “Percent Effect” value: -10.13% for the first, -1.492% for the second.

Going from Cc1cc(CN2CC[C@]3(C[C@@H](OCC(=O)N(C)C)CO3)C2)no1.O=C(O)C(F)(F)F to CN(C)C(=O)COC[C@@]12CCC[C@@H]1CNC2.O=C(O)C(F)(F)F, the “Percent Effect” value falls from 25.8% to -7.185%.

First: Cc1noc(C)c1CN1C[C@@H](OCC(=O)N(C)C)[C@H]2OCCC[C@H]21
Second: Cc1nc(CC(=O)N(CCN2CCOCC2)Cc2ccco2)c(C)s1
The “Percent Effect” value of the first is lower: -2.894% for the first, 5.284% for the second.

Compared with O=C(NCC1CC1)[C@@H]1C[C@@H]2OCCN[C@@H]2C1.O=C(O)C(F)(F)F, CC(C)CN1CCC2(CC1)CN(C(=O)C(C)C)C2.O=C(O)C(F)(F)F is lower in “Percent Effect” value: 8.68% for the first, -9.801% for the second.

Compared with Cc1cc(C)c(CNCC(O)c2ccc(F)c(F)c2)c(C)c1.Cl (centres undefined), COc1cc(C2SCC(=O)Nc3ccsc32)cc(OC)c1O (centres undefined) is lower in “Percent Effect” value: 6.678% for the first, -0.1259% for the second.

First: Cn1c(=O)n(C)c2cc(C3SCC(=O)Nc4ccsc43)ccc21 (centres undefined)
Second: O=C1CSC(c2ccc(O)cc2)c2sccc2N1 (centres undefined)
The “Percent Effect” value of the first is higher: 27.99% for the first, -5.574% for the second.

Compared with O=C1CSC(c2cccs2)c2cnn(C3CCCC3)c2N1 (centres undefined), CC(C)(C)n1ncc2c1NC(=O)CSC2c1ccsc1 (centres undefined) is higher in “Percent Effect” value: 10.18% for the first, 129% for the second.

Going from Cc1c(C2SCC(=O)Nc3c2cnn3C(C)(C)C)cnn1C (centres undefined) to Cn1cc(C2SCC(=O)Nc3c2cnn3C(C)(C)C)cn1 (centres undefined), the “Percent Effect” value falls from 122.6% to 109.1%.

First: COC(=O)c1ccc(C2SCC(=O)Nc3ccsc32)cc1 (centres undefined)
Second: COC(=O)c1ccc(C2SCC(=O)Nc3c2cnn3C(C)(C)C)cc1 (centres undefined)
The “Percent Effect” value of the first is lower: -2.415% for the first, 111.9% for the second.

First: COc1cccc(C2SCC(=O)Nc3ccsc32)c1OC (centres undefined)
Second: O=C1CSC(c2ccsc2)c2sccc2N1 (centres undefined)
The “Percent Effect” value of the first is lower: -5.826% for the first, 0.8024% for the second.

Compared with CC(C)(C)n1ncc2c1NC(=O)CSC2c1ccc2c(c1)OCCO2 (centres undefined), Cc1n[nH]c2c1C(c1cnn(C)c1)SCC(=O)N2 (centres undefined) is lower in “Percent Effect” value: 117.6% for the first, 12.5% for the second.

Going from CC1C(=O)Nc2cccnc2N1S(=O)(=O)c1ccc(C#N)c(Cl)c1 (centres undefined) to N#Cc1ccc(C(=O)NS(=O)(=O)c2ccc(C#N)c(Cl)c2)cc1, the “Percent Effect” value falls from 12.36% to -4.058%.

Going from O=C(NC[C@H]1C[C@@H]2CCN1C[C@@H]2CN1CCOCC1)Nc1ccsc1 to O=C(NC[C@H]1C[C@@H]2CCN1C[C@@H]2CN1CCCCC1)Nc1ccsc1, the “Percent Effect” value rises from 0.8179% to 3.271%.

Going from O=C(CSc1ccccn1)N1CCN(CCO)[C@@H]2CS(=O)(=O)C[C@@H]21 to CC(C)=CCN1CCN(C(=O)COc2ccccc2)[C@H]2CS(=O)(=O)C[C@H]21, the “Percent Effect” value falls from -2.402% to -38.59%.

First: CC(C)CN1C[C@H]2C[C@H](C(=O)NCc3cccnc3)[C@@H](C1)O2
Second: CC(C)CN1CCC2(COCc3cnc(-c4ccccc4)nc32)C1.O=C(O)C(F)(F)F (centres undefined)
The “Percent Effect” value of the first is lower: -10.23% for the first, 105.5% for the second.

Going from Cn1cc(CN2C[C@H]3CN(c4cncnc4)C(=O)[C@H]3C2)cn1.O=C(O)C(F)(F)F to O=C(O)C(F)(F)F.O=C1[C@@H]2CN(Cc3ccccn3)C[C@H]2CCN1c1cncnc1, the “Percent Effect” value rises from -0.6359% to 16.77%.

First: O=S1(=O)C[C@@H]2[C@H](C1)N(Cc1ncc[nH]1)CCN2Cc1cccnc1
Second: CCc1ccc2ncn(Cc3ncc[nH]3)c(=O)c2c1
The “Percent Effect” value of the first is lower: -2.711% for the first, 108.2% for the second.

Compared with COc1ccc2ncn(Cc3ncc[nH]3)c(=O)c2c1, CN1CCN(C(=O)c2cn(Cc3ccccc3)c3ncccc23)CC1 is higher in “Percent Effect” value: 121% for the first, 129.1% for the second.

Going from CCc1ncc(CN(CCc2ccccc2)Cc2cccs2)cn1.O=C(O)CC(O)(CC(=O)O)C(=O)O to O=C(O)CC(O)(CC(=O)O)C(=O)O.O[C@@]1(c2ccccn2)CC[C@H]2CN(Cc3ccccn3)C[C@H]21, the “Percent Effect” value rises from 50.24% to 115.3%.

Going from CN(C)c1ncc2c(n1)C1(CCN(Cc3ccccc3)C1)COC2.O=C(O)C(F)(F)F (centres undefined) to COCCN1CCC2(COCc3cnc(N(C)C)nc32)C1.O=C(O)C(F)(F)F (centres undefined), the “Percent Effect” value rises from -5.323% to 1.083%.

First: COCCN1CCC2(COCc3cnc(-c4ccccc4)nc32)C1.O=C(O)C(F)(F)F (centres undefined)
Second: CN1CCC2(COCc3cnc(-c4ccccc4)nc32)C1.O=C(O)C(F)(F)F (centres undefined)
The “Percent Effect” value of the first is higher: 89.12% for the first, 9.461% for the second.

Compared with O=C(O)C(F)(F)F.c1ccc(-c2ncc3c(n2)C2(CCN(CC4CC4)C2)COC3)cc1 (centres undefined), O=C(O)C(F)(F)F.O=C(O)C(F)(F)F.O=C1N(c2cncnc2)CCC12CCCN(Cc1ccccn1)C2 (centres undefined) is lower in “Percent Effect” value: 6.483% for the first, -2.82% for the second.

First: N#CC1(c2ccccc2)CCN(C(=O)C2CCCN(CC(N)=O)C2)CC1 (centres undefined)
Second: O=C(C1CC(=O)N(c2ccccc2)C1)N1CCC2(CC1)OCCO2 (centres undefined)
The “Percent Effect” value of the first is lower: -8.527% for the first, -2.385% for the second.

First: CC(C)(O)c1cn(C[C@H]2C[C@@H]3CCN2C[C@@H]3C(=O)N2CCOCC2)nn1
Second: O=C1N(Cc2ccccn2)C[C@H]2CN(C3CCOCC3)CCN12
The “Percent Effect” value of the first is lower: -10.14% for the first, 0.5644% for the second.

First: O=C(O)C(F)(F)F.O=C(O)C(F)(F)F.O=S(=O)(C1CC1)N1CCC2(CCCN(Cc3ccccn3)C2)C1 (centres undefined)
Second: CS(=O)(=O)N1CCC2(CCCN(Cc3ccccn3)C2)CC1.O=C(O)C(F)(F)F
The “Percent Effect” value of the first is higher: 113.2% for the first, 4.513% for the second.

Going from Cc1cnn(CC(C)NCCc2cccs2)c1 (centres undefined) to Cc1ccc(CC(=O)N2CCN(CC(O)c3ccccc3)CC2)cn1 (centres undefined), the “Percent Effect” value falls from 11.98% to -5.029%.

Compared with COCCN1C[C@H]2[C@@H](C1)N(C(=O)COc1ccccc1)CC[C@H]2OC, CCc1ccc(OCC(=O)N2CCN(CC)CC2)cc1 is lower in “Percent Effect” value: 0.3223% for the first, -2.93% for the second.

Going from O=C(c1ccnc(-n2cnnc2)c1)N1CCCC2(CCNC2)C1 (centres undefined) to CCOC(=O)N1CCCC2(CCCNC2)C1.Cl (centres undefined), the “Percent Effect” value falls from -10.09% to -10.87%.

Compared with CC(C)N1CCC(N(C)c2ccnc(N(C)C)n2)CC1, CN(C)c1nccc(N(C)C2CCN(CC3CCOC3)CC2)n1 (centres undefined) is lower in “Percent Effect” value: 15.64% for the first, -1.947% for the second.

First: Oc1ccc(N2CCN(Cc3ccc(F)cc3Br)CC2)cc1
Second: CCN1CCN(C(=O)c2cn(Cc3ccccc3)c3ncccc23)CC1
The “Percent Effect” value of the first is lower: 1.788% for the first, 118.7% for the second.

Compared with CCCN(CC)c1cc(C2CCNCC2)nc(C)n1, CCCN1CCC(c2nc3ccc(C)cn3n2)CC1.O=C(O)C(F)(F)F is lower in “Percent Effect” value: 112.1% for the first, 104.2% for the second.

Compared with CC(C)NC(=O)CN1CCSC2(CCCCC2)C1, CNc1ncccc1C(=O)N1CCN(C)C2(CCN(C)CC2)C1 is higher in “Percent Effect” value: -91.97% for the first, -3.315% for the second.

Going from O=C(c1cnc(-c2ccccc2)s1)N1CCC2(CC1)OCCO2 to O=C(c1cccc(-n2cnnn2)c1)N1CCC2(CC1)OCCO2, the “Percent Effect” value rises from -4.517% to 106.4%.

Going from CC[C@H]1CN2CC[C@H]1C[C@@H]2CNCc1ccc(OC(F)(F)F)cc1 to Cc1ccc(CN2C[C@@H]3CN(c4ncc(F)cn4)C[C@@H]3C2)cc1.O=C(O)C(F)(F)F, the “Percent Effect” value rises from -1.711% to 6.106%.

Going from CCOc1ncccc1C(=O)N1CCN(C)C2(CCN(C)CC2)C1 to O=C(O)CC(O)(CC(=O)O)C(=O)O.O[C@@]1(c2ccccn2)CC[C@H]2CN(Cc3cccc(Cl)c3Cl)C[C@H]21, the “Percent Effect” value rises from -9.489% to -2.173%.

For Cc1ccc([C@]2(O)CC[C@H]3CN(Cc4ccccc4F)C[C@H]32)nc1.O=C(O)CC(O)(CC(=O)O)C(=O)O, the “Percent Effect” value was 152.5%.
